TDP1 cell CPT – qHTS for Inhibitors of human tyrosyl-DNA phosphodiesterase 1 (TDP1): qHTS in cells in presence of CPT; chicken DT40 Tdp1-/-;hTDP1 cells + 20 nM CPT, ATP luminescence, 48 h; Potency, µM (highest dose often 46.2 µM), without a hit: at the highest dose activity change, negative = growth inhibition, most hits filed as inhibitors; 420,000 tested, 12% active; AID 686979, 2013; further: potency means the concentration at half of the fitted maximal effect; on the % scale 0 is the no-effect control and ±100 the full control effect; nearly all actives have a fitted effect of over 55% in size
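Chicken DT40 Tdp1-/- cells stably complemented with human TDP1 were seeded at 400 cells/well in medium containing 20 nM camptothecin, exposed to pin-transferred compounds, and grown at 37 °C for at least 48 hr. Viability was read as ATP luminescence.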
DRD3 agonist – qHTS of D3 Dopamine Receptor Agonist: qHTS | D(3) dopamine receptor (Homo sapiens), P35462 | D3R DiscoveRx beta-arrestin cells, luminescence, 90 min | max activation, % | 410,000 tested, 0.58% active | AID 652048, 2013; in the data active means max activation above about 30%; further: 0% is about no effect
Target sequence (P35462 whole entry, looked up): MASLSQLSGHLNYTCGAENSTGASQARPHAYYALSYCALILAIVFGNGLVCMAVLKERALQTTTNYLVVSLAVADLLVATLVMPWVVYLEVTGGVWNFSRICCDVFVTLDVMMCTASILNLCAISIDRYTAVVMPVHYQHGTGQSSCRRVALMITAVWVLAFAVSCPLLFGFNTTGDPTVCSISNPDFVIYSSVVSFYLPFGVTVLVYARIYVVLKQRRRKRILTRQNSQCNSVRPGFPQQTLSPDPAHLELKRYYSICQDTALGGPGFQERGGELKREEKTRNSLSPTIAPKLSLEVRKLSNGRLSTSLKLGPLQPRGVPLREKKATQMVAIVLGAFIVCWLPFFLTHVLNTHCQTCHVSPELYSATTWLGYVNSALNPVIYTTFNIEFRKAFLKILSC
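Cells at 1500/well, incubated overnight, then treated with pinned compounds (dopamine as control) for 90 min at 37 degrees C. DiscoveRx reagent added for 30 - 60 minutes at room temperature; luminescence read.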
ClpP mod – qHTS Assay for Activators of ClpP; Potency, µM (series often up to 57.5 µM), for inactives: at the highest dose activity change, negative = active; 340,000 tested, 1.9% active; AID 651965, 2013; purified B. subtilis ClpP, FRET peptide cleavage, 20 min; active means well fitted falling curve with a large enough effect; inconclusive means small, poorly fitted or top-dose-only effect; inactive means no such curve, though single readings can be large or run the other way; further: potency means the concentration at half of the fitted maximal effect; the source files actives as falling curves though it sought activators and does not explain the sign; nearly all actives have a fitted effect of over 65% in size
Target sequence (P80244 whole entry, looked up): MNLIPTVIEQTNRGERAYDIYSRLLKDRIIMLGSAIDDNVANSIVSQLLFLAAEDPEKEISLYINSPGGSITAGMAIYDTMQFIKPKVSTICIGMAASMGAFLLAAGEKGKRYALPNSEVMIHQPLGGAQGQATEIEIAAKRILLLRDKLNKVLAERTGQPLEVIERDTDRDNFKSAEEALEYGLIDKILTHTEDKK
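FRET quenching reversal measured ClpP activation: 10 microg/mL B. subtilis ClpP at pH 8 with the FRET-FV decapeptide, read at 430 nm after 320 nm excitation. The 20-min minus 0-min signal was scaled between DMSO/no-enzyme wells and ADEP (5.8 microM final).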
DRD3 antagonist – qHTS of D3 Dopamine Receptor Antagonist: qHTS. D3R cells, DiscoveRx beta-arrestin luminescence, antagonist mode; stronger effect = lower value. AID 652054, 2013. 360,000 tested, 2.5% active. max response, negative = inhibition, %; in the data active means max response below about -50%; inconclusive means no clear call, values can overlap the other calls; further: on the % scale 0 is the no-effect control and ±100 the full control effect
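Cells plated overnight at 1500 cells/well, then exposed to library compounds with dopamine controls for 90 minutes at 37 degrees C. DiscoveRx reagent added for 30–60 minutes at room temperature; luminescence read, quantitative HTS format.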
DT40 TDP1 no CPT – qHTS for Inhibitors of human tyrosyl-DNA phosphodiesterase 1 (TDP1): qHTS in cells in absence of CPT. DT40 Tdp1-/- hTDP1 cells, no CPT, ATP luminescence, 48 h. Potency, µM (titrated, usually from 46.2 µM), inactives show at the highest dose activity change, negative = growth inhibition, hits mostly inhibitors. 420,000 tested, 15% active. AID 686978, 2013; further: potency means the concentration at half of the fitted maximal effect; on the % scale 0 is the no-effect control and ±100 the full control effect; nearly all actives have a fitted effect of over 55% in size
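Chicken DT40 Tdp1-/- cells complemented with human TDP1, screened without camptothecin (DMSO vehicle only), 400 cells/well. Compounds pin-transferred, cells incubated at 37 °C for at least 48 hr. Growth read as ATP-dependent luminescence (CellTiter-Glo, 30 min at RT).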
IL-1B inflam inh – qHTS for Inhibitors of Inflammasome Signaling: IL-1-beta AlphaLISA Primary Screen; 360,000 tested, 4.7% active; THP-1 LPS/ATP IL-1B secretion, AlphaLISA, 16 h; stronger effect = lower value; activity change, % at 57.5 µM; AID 743279, 2014; in the data active means activity change below about -50%; inconclusive means mostly about -30% to -49%; further: on the % scale 0 is the no-effect control and ±100 the full control effect
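Secreted IL-1B measured by AlphaLISA bead assay after 16 h compound exposure of THP-1 cells; compounds (final up to 57.5 uM) added 1 h before LPS (250 ng/mL) and ATP (1.25 mM) stimulation; lower signal means less secretion.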
* hit, by the source's call; ? = inconclusive; nt = no result given; ! = not active in a repeat. This is a sample that favours compounds with a hit; in the whole collection about 21% have one here. Unless noted, the call rests on the fitted dose curve; in most records, active means well fitted inhibition curve with a large enough effect; inconclusive means small, poorly fitted or top-dose-only effect; inactive means flat fitted curve, though single readings scatter.

SMILES	TDP1 cell CPT	DRD3 agonist	ClpP mod	DRD3 antagonist	DT40 TDP1 no CPT	IL-1B inflam inh
CCCC(NC(=O)CCl)c1ccccc1 (configuration not stated)	13µM*	-1	-1%	-14	29µM*	-92*
COc1ccc(-n2c(-c3ccc(Br)cc3)c[n+]3c2CCc2ccccc2-3)cc1	1.6µM*	-13	-5%	-17	0.92µM*	-59*
COC(=O)c1c(NC(=O)c2ccoc2C)sc2c1CCC2	-1%	8	32µM*	12	?	5
Cc1ccc(CSCC(=O)Nc2cc(S(=O)(=O)N3CCOCC3)ccc2OC(C)C)cc1	?	-1	nt	2	23µM*	-6
NS(=O)(=O)c1cc(C(=O)OCC(=O)Nc2ccc(N3CCCCC3)cc2)ccc1Cl	-26%	-1	0%	-3	19%	-2
Cc1cccc(-c2nc3scc(CCNS(=O)(=O)c4ccc5c(c4)OCCO5)n3n2)c1	23µM*	10	0%	nt	?	nt
CCOC(=O)c1c(C)[nH]c(C)c1S(=O)(=O)N(C)CC(=O)Nc1cccc(C(F)(F)F)c1	?	1	-2%	nt	-17%	nt
O=C1CN(CCN2CC(=O)NC(=O)C2)CC(=O)N1	7.9µM*	nt	1%	nt	7.1µM*	nt
Cc1ccc(Cn2c(Cc3ccccc3)nc3ccccc32)cc1	18µM*!	-9	-3%	0	16µM*	8
CCn1c(SCc2ccc(F)cc2)nc2ccccc2c1=O	-8%	-5	-6%	16	-30%	-8
FC(F)(F)c1cnc(COc2cc(Cl)cc(Cl)c2)c(Cl)c1	-20%	5	nt	1	-29%	-74*
O=C(/C=C/c1ccc(Cl)cc1Cl)c1ccc[nH]1	?	-1	2%	-17	?	-86*
COc1ccc(CCNC(=O)c2ccc(Cn3c(=O)c4cccn4c4cccnc43)cc2)cc1OC	-19%	15	-22%	nt	?	nt
CC1(C)CC2CC(C)(CN2S(=O)(=O)c2ccc(C(=O)Nc3cc(S(=O)(=O)N4CCOCC4)ccc3Cl)cc2)C1 (configuration not stated)	3.3µM*	3	-6%	-12	2.9µM*	48
COc1ccc(NC(=O)c2c(C)oc3ccc(O)c(CN4CCCC(C)C4)c23)cc1 (configuration not stated)	26µM*	2	0%	nt	?	nt
CC1CN(CC(=O)Nc2nc(-c3ccc(Cl)cc3)cs2)CC(C)O1 (configuration not stated)	?	5	nt	10	23µM*	?
Cc1ccc(Nc2nc(-c3ccc(S(=O)(=O)N4CCOCC4)cc3)cs2)cc1	?	-8	13µM*	17	?	-23
CN1CCC(N(C)C(=O)c2cccc(S(=O)(=O)N3CCOCC3)c2)CC1	0%	-9	2%	13	-12%	15
Cc1cc(C)nc(NC(=NCc2ccc3c(c2)OCO3)NC(=O)Nc2ccccc2)n1	5.2µM*	-8	-14%	9	4.6µM*	-7
CN(NC(=O)Nc1ccccc1)c1cnn(C)c(=O)c1Cl	?	5	-4%	-25	-56%	0
CCc1ccccc1-n1nnc(-c2nsc(NC(=O)c3ccc(C)c(C)c3)n2)c1C	?	8	?	nt	18µM*	nt
CCCc1nc(C(C)(C)O)c(C(=O)OCc2oc(=O)oc2C)n1Cc1ccc(-c2ccccc2-c2nn[nH]n2)cc1	-29%	-8	nt	nt	?	nt
COc1cccc(NC(=O)N2CCC(NC(=O)C(Cc3ccccc3F)NC(C)=O)CC2)c1 (configuration not stated)	-9%	5	0%	11	29%	21
CCCCOc1ccc(C(=O)N(Cc2ccco2)C2CCS(=O)(=O)C2)cc1 (configuration not stated)	?	-6	1%	6	-17%	-1
CN1CCc2nc3sc(C(=O)c4ccc(F)cc4)c(N)c3cc2C1	?	0	-5%	nt	?	nt
SMILES	TDP1 cell CPT	DRD3 agonist	ClpP mod	DRD3 antagonist	DT40 TDP1 no CPT	IL-1B inflam inh
O=C(Nc1ncc(S(=O)(=O)c2ccc([N+](=O)[O-])cc2)s1)c1cccc2ccccc12	15µM*	8	-1%	6	21µM*	29
O=C(NC(c1ccc(F)cc1)c1cnccn1)C1CCN(CCOc2ccc(Cl)cc2Cl)CC1 (configuration not stated)	?	-9	-4%	-71*	16µM*	nt
Cc1cc(C(=O)N/N=C/c2cc(Br)ccc2OC(=O)c2ccccc2)n[nH]1	7.3µM*	2	-9%	5	6.5µM*	166
CCS(=O)(=O)N1CCc2cc(C(=O)Nc3cccc(C)c3C)ccc21	?	-6	0%	nt	?	nt
Cc1ccccc1-c1cc(NCCN2CCOCC2)ncn1	12%	nt	nt	nt	1%	nt
COc1ccc(C(=O)OCC(=O)N2CCc3ccccc3C2)cc1OC	?	5	?	-9	-18%	0
Cc1ccc(C)c(NC(=S)N2CCC(NC(=O)c3ccco3)CC2)c1	5%	0	nt	-6	-21%	18
O=c1c2ccccc2oc2ccc(NCCCn3ccnc3)cc12	?	2	-2%	1	?	-58*
Cc1cc(C(=O)NC2CCCc3c2cnn3-c2ccccc2F)nc(C)n1 (configuration not stated)	?	-8	-2%	?	?	-14
COc1ccc(Cl)cc1S(=O)(=O)N1CCN(C(=O)c2n[nH]c(=O)c3ccccc23)CC1	18µM*	-3	nt	2	16µM*	29
